# Experimental data from PubChem BioAssay (NCI).
# About 83,000 compounds went through this panel and 20% of them were active in at least one assay; those are over-represented in the sample as a whole.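 The endpoint reported here, percent growth, reads 100 for growth as untreated, 0 for no net growth and -100 for all cells dead.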 Values without a mark were called inactive. Active and inactive are the calls of the source. Rule for the calls: active = growth percent below 10; inactive = the rest.
# Columns and labels:
# Experiment in all cases: NCI-60 one-dose screen, 48 h (100 = growth as untreated, 0 = no growth, -100 = all killed)
# Settings in all cases: 10 µM unless noted
# DU-145 prostate = tested on: DU-145 prostate
# K-562 leukemia = tested on: K-562 leukemia
# MALME-3M melanoma = tested on: MALME-3M melanoma
# MDA-MB-231 breast = tested on: MDA-MB-231 breast
# RXF 393 renal = tested on: RXF 393 renal
# SF-268 CNS = tested on: SF-268 CNS
# SF-295 CNS = tested on: SF-295 CNS
# SF-539 CNS = tested on: SF-539 CNS
# UACC-257 melanoma = tested on: UACC-257 melanoma
# M14 melanoma = tested on: M14 melanoma
SMILES,growth (DU-145 prostate),growth (K-562 leukemia),growth (MALME-3M melanoma) [%],growth (MDA-MB-231 breast) [%],growth (RXF 393 renal),growth (SF-268 CNS) [%],growth (SF-295 CNS),growth (SF-539 CNS),growth (UACC-257 melanoma) [%],growth (M14 melanoma) [%]
CCNC(=O)Oc1ccc(/C(=C(/C)Cc2ccc(OC)cc2)c2ccc(OCCN3CCCCCC3)cc2)cc1,92.2%,5.8% (active),109,64.1,68.3%,74.5,88.4%,96.4%,76.7,68.3
CCOc1ccc(/C=N\N=C\c2ccc(OCC)cc2)cc1,17%,86.7%,115,83.6,84.9%,94,95.9%,96.4%,99,85.3
COc1ccc(C(O)c2cc3c(N)c(C(=O)Nc4cccc(Cl)c4)sc3nc2C)cc1 (stereo not given),8.86% (active),10.7%,41,20.2,-10.9% (active),28.9,9.76% (active),2.14% (active),47.1,21.3
COc1cc(C(=O)C(=O)c2cc(OC)c(O)c(OC)c2)cc(OC)c1O,119%,122%,103,97.2,104%,99.3,109%,97.1%,98.3,104
O=C1NC(=C(Cl)Cl)/C(=N/S(=O)(=O)NCCc2c[nH]c3ccccc23)N1,92.3%,55%,70,44.8,81.9%,21.4,98.7%,25.1%,73.9,83.8
O=S(=O)(c1ccccc1)N1CCCN(c2nc(-c3ccccc3)nc3nc(-c4ccccc4)oc23)CC1,119%,110%,105,108,115%,111,105%,104%,109,109
C/C(=N\Nc1nc(C)cs1)c1cc2ccccc2o1,107%,78.4%,93.8,79.9,120%,97.9,94.7%,94.8%,102,95.4
COC(=O)/C=C1/SC(=Nc2cccc(Cl)c2)N(CCc2c[nH]c3ccc(O)cc23)C1=O,14.4%,5.71% (active),42.6,29.1,10.7%,25.3,64.2%,0.787% (active),31.9,13
CC1=C(C(=O)n2c3ccccc3c3ccccc32)C(c2cccc([N+](=O)[O-])c2)C(C(=O)n2c3ccccc3c3ccccc32)=C(C)N1,103%,95.8%,88.9,85,111%,89.3,102%,98.6%,106,100
Cn1cc(C(=O)c2nc(-c3c[nH]c4ccc(Br)cc34)no2)c2cc(Br)ccc21,3.08% (active),37.7%,43.7,45.9,96.4%,55.9,88.4%,88.7%,109,47
Cc1cscc(C)c1=S,4.23% (active),96%,96.1,97.8,71.2%,95.7,76%,96.9%,89,93.1
CCCCc1oc2ccccc2c1C(=O)c1ccc(O)cc1,101%,37.8%,85.4,79.1,72.7%,94.2,175%,82.5%,76.8,92.2
